Results filed as inconclusive are left out. Entries that show only a call come without a potency. Calls of active or inactive are those of the source. Calls follow the shape of the dose curve; as a rule, active = well fitted cell-killing curve with a large enough effect; inconclusive = small, poorly fitted or top-dose-only effect; inactive = flat fitted curve, though single readings scatter.
experiment: Vero cells viability qHTS for Zika virus inhibitors (AID 1347167); conditions: cytotoxicity counter-screen (Zika); series mostly up to 45.9 µM
Description: Avindra Nath, Ph.D., National Institute of Neurological Disorders and Stroke (NINDS), Bethesda, MD
Radhakrishnan Padmanabhan, Ph.D., Georgetown University (GU), Washington D.C.
Zika Virus causes congenital defects, including microcephaly and is associated with Guillain-Barre syndrome, eningoencephalitis and myelitis in infected adult. […] Using a target-based approach, we hope to establish a screening paradigm to uncover novel, cell-active NS2B-NS3 protease (Zika Virus) specific inhibitors from NCATS' collection of small molecules using qHTS.
Four assay panel was created to identify potential Zika Virus inhibitors. Namely, (1) GU unlinked NS2B-NS3 AMC tagged protease qHTS, (2) GU unlinked NS2B-NS3 Rhodamine tagged protease qHTS, (3) NINDS linked NS2B-NS3 AMC tagged protease qHTS, (4) NINDS linked NS2B-NS3 Rhodamine tagged protease qHTS. Identified inhibitors were screened against the Vero and HepG2 cell viability assays using CellTiter Glo to exclude cytotoxic compounds.
Early Translation Branch (ETB)
National Center for Advancing Translational Sciences (NCATS), Rockville, MD
National Institute of Health (NIH), Bethesda, Maryland
Vero and HepG2 Cell Viability Assay:
Vero and HepG2 cell cytotoxicity were determined using a luminescent readout with CellTiter Glo reagent (Promega, Madison, WI), which is based on measuring the ATP content within cells. Briefly, 4 microL of Vero or HepG2 cells at 2.5 x 10^5 cells/mL in DMEM containing 4% FBS were dispensed into 1536-well solid bottom tissue treated white plate using a Multidrop Combi dispenser (Thermo Scientific). Plates were incubated at 37 degrees C, 95% humidity, and 5% CO2 overnight to allow for cell attachment. Compounds were dissolved in DMSO at different concentrations and transferred via pintool (Wako Automation), for a final concentration of 0.029 µM - 57 microM. Plates were again incubated for 24 to 48 hours, followed by a 2 microL addition of CellTiter Glo. Finally, plates were incubated for 30 minutes at 37 degrees C and 5% CO2 before being read on a ViewLux (Perkin Elmer) for luminescence.

Compound	Potency
O=c1cc(-c2ccccc2)oc2cc(O)c(O)c(O)c12	inactive
CC(=O)Nc1ccc([C@H](C)C(=O)Nc2ncc(C(C)C)s2)cc1	inactive
NC(=O)c1ccc2nc(-c3ccc(Oc4ccc(Cl)cc4)cc3)[nH]c2c1	inactive
CS(=O)c1ccc(-c2nc(-c3ccc(F)cc3)c(-c3ccncc3)[nH]2)cc1 (stereo not given)	inactive
CN(C)c1cc(NC(=O)CNC(C)(C)C)c(O)c2c1C[C@@H]1C[C@H]3[C@H](N(C)C)C(=O)C(C(N)=O)=C(O)[C@@]3(O)C(=O)C1=C2O	inactive
Cc1ccn(-c2ccc(-c3ncco3)cc2)c(=O)c1-c1ccc2nc(N)ncc2c1	inactive
COc1ccc2cc(-c3nc(-c4ccc(S(C)=O)cc4)[nH]c3-c3ccncc3)ccc2c1 (stereo not given)	inactive
CC1CCC(C(=O)N(c2cc(C#CC(C)(C)C)sc2C(=O)O)C2CCC(O)CC2)CC1 (stereo not given)	inactive
C[C@H](NC(=O)C(=O)Nc1ccccc1C(C)(C)C)C(=O)N[C@@H](CC(=O)O)C(=O)COc1c(F)c(F)cc(F)c1F	inactive
NC(=O)c1cccc2[nH]c(-c3ccc([C@H]4CCCN4)cc3F)nc12	inactive
